Screening data deposited in PubChem BioAssay by National Center for Advancing Translational Sciences (NCATS).
Many of the other results were omitted from the sample, so hits are more common in it than they were.
HTT cytoprotect: qHTS Multiplex Assay to Identify Dual Action Probes in a Cell Model of Huntington: Cytoprotection (ATP). PC12 HTT-Q103 induced, cytoprotection, ATP luminescence, 40 h. Potency, µM (titrated, usually from 56.4 µM), without a hit: cytoprotection (ATP increase), hits mostly activators. hit rate 0.14% among 230,000; note: potency is the fitted concentration of half-maximal effect; % of control where 0% means no effect; nearly all actives have a fitted effect of over 45% in size
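PC12 cells stably carrying ecdysone-inducible Htt exon 1 (Q103)–GFP were induced with 100 nM tebufenozide (final) alongside library compounds in a dose series. Cytoprotection was scored as retained ATP by ATPlite luminescence.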
PNC inhibitor: High Content Assay for Compounds that inhibit the Assembly of the Perinucleolar Compartment | activity change (PNC), negative = inhibition, % at 10 µM | PC3M PTB-GFP, PNC prevalence imaging, 16 h; hits give low values | AID 2417, 2010 | hit rate 3.1% among 140,000;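 active = readout at or below -70, meaning at least 70% loss of cells showing the perinucleolar compartment, a nuclear body marking cancer cells; inconclusive = readout between -30 and a set limit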;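 note: plate controls were DMSO wells for no effect and camptothecin positive control wells for full effect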
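PC3M cells stably expressing PTB-GFP, 750–1000 cells/well, treated 16 h at 37 °C with compound (23 nl of library stock), in duplicate. After paraformaldehyde fixation and Hoechst stain, imaged at 20x; PNC prevalence scored by image analysis.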
HttQ103 aggreg: qHTS Multiplex Assay to Identify Dual Action Probes in a Cell Model of Huntington: Aggregate Formation (GFP); PC12 HttQ103-GFP aggregates, Acumen cytometry, 40 h; Potency, µM (doses to about 46.1 µM), inactives show at the top dose activity change, negative = inhibition, most hits filed as inhibitors; hit rate 1.1% among 220,000; note: potency is the fitted concentration of half-maximal effect; % is set by controls: 0 for no effect and ±100 for the full control effect; nearly all actives have a fitted effect of over 60% in size
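PC12 cells stably carrying ecdysone-inducible HTT exon 1 Q103–GFP were induced with tebufenozide (100 nM final) and treated with library compounds in titration. GFP aggregates in lysates were counted by laser scanning cytometry.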
Numbers without * were called inactive; ? = inconclusive; · = not tested or not shown; [ ] = another dose, or the depositor's remark. Unless noted, calls come from the whole dose curve; as a rule, active = well fitted curve in the direction sought with a large enough effect; inconclusive = small, poorly fitted or top-dose-only effect, or another doubt; inactive = no such curve, though single readings can be large; an effect the other way counts as inactive or inconclusive.

SMILES | HTT cytoprotect | PNC inhibitor | HttQ103 aggreg
COc1ccc(C(O)c2nccn2Cc2ccccc2)cc1 (configuration not stated) | 16.3% | 38.1 | 16.0%
O=C1CCN(S(=O)(=O)c2ccccc2)C2CCCCC12 (configuration not stated) | 12.6%[10 µM] | -86.5* | -10.6%
CCOc1ccc(S(=O)(=O)NCCC(=O)N2CCN(c3ccc(OC)cc3)CC2)cc1 | -8.9% | · | 10.6%
CCOC(=O)c1c(NC(=O)c2ccncc2)sc(C)c1C | 7.6%[10 µM] | · | 5.3%
c1ccc2c(c1)NC1(CCCC1)n1c-2nc2ccccc21 | 20.7%[10 µM] | -14.7 | 0.3%
O=C(O)C1CC(=O)n2c(nc3ccccc32)S1 (configuration not stated) | 16.7% | 15.0 | 9.4%
Cc1ccc(NC(=O)/C=C/c2ccc([N+](=O)[O-])s2)cc1 | 35.6%[10 µM] | -17.0 | ?
NNc1nc(-c2ccccc2)cc(-c2ccccc2O)n1 | -62.9% | -106.0* | -17.2%
S=c1[nH]nc(-c2ccco2)n1C1CCCCC1 | -1.6%[10 µM] | -84.7* | 26.4%
COc1ccc(CNC(=O)C2CCN(S(=O)(=O)c3cc(OC)ccc3OC)CC2)cc1 | 11.7% | -11.0 | -15.5%
Cc1noc(C)c1COc1cccc(C(=O)OCC(=O)N2CC(=O)Nc3ccccc32)c1 | -1.8%[10 µM] | ? | -0.4%
Nc1ncn([C@@H]2O[C@H](CO)[C@@H](O)[C@H]2O)c(=O)n1 | -111.4% | · | 12.6µM*
CCOC(=O)c1ccc(Oc2cc(C)nc(SC)n2)cc1 | 4.1%[10 µM] | -99.8* | 22.8%
O=c1c(-c2ccnn2-c2ccc(F)cc2)cnc2n1CCS2 | 10.3% | -27.7 | 12.2%
Cc1cc(=O)[nH]c(=S)n1-c1ccccc1 | 8.3%[10 µM] | -122.4* | -10.7%
O=c1c(-c2ccc3c(c2)OCCO3)coc2cc(O)cc(O)c12 | -9.7%[1.9 µM] | -29.5 | -16.7%
CN=C(Nc1ccc2c(c1)OCO2)SC1CC(=O)N(c2ccccc2)C1=O (configuration not stated) | 5.5%[10 µM] | 21.7 | -8.4%
COc1ccc(C2N(c3cc(Cl)ccc3OC)C(=O)C3CCCN32)c(OC)c1 (configuration not stated) | -25.3% | 3.0 | -19.9%
CCC(=C(c1ccc(OC)cc1)c1ccc(OC)cc1)c1cn(CC(O)CN2CCN(C)CC2)c2ccccc12 (configuration not stated) | -99.3% | ? | 15.8µM*
Nc1ncn(C2C[C@H](O)[C@@H](CO)O2)c(=O)n1 (some centres not stated) | -18.6% | · | -3.8%
O=C(CCC(=O)N(CC(=O)NC1CCCC1)Cc1ccc2c(c1)OCO2)Nc1nccs1 | 18.1%[10 µM] | · | -16.5%
Cc1ccc(S(=O)(=O)CCC(=O)OCc2ccc(Cl)c(Cl)c2)cc1 | 0.7%[10 µM] | -112.5* | -11.7%
COC(=O)c1cc(C(=O)NCc2ccccc2)c(=O)[nH]c1C | -16.7% | · | 12.3%
COc1cc(C2C(C#N)=C(C)NC3=C2C(=O)c2ccccc23)cc(OC)c1OC (configuration not stated) | -146.6%[0.074 µM] | -115.5* | -3.6%
COc1cc(Br)c(CC(=O)O)cc1OC | -3.0% | 22.5 | -3.8%
SMILES | HTT cytoprotect | PNC inhibitor | HttQ103 aggreg
C=CCNC(=O)C(C)Sc1ccc(Cl)cc1 (configuration not stated) | -19.7% | 19.3 | 7.5%
CCCCN(CCCNC(=O)C1CCN(S(=O)(=O)N2CCOCC2)CC1)Cc1ccccc1 | 8.2% | -2.3 | 5.1%
COc1ccc(Br)cc1C(=O)Nc1ccc(Cc2ccncc2)cc1 | -31.2% | -0.1 | ?
CCOC(=O)c1sc(NC(=O)c2cc(-c3ccccc3C)nc3ccccc23)c(C#N)c1C | 34.2% | ? | 5.62µM*
CC(=O)CSc1nnc(NC(=O)CCc2ccccc2)s1 | -15.3% | 13.9 | 11.3%[9.22 µM]
CCNS(=O)(=O)c1ccc(OCCNS(C)(=O)=O)cc1 | -6.5% | 49.3 | -9.0%
COCC(=O)N1CCC2(CCN(Cc3ccc(C#N)cc3)CC2)CC1 | 14.8% | · | ·
C=CCN(c1ccccc1OC)S(=O)(=O)c1ccc(Cl)c(C(=O)Nc2ccc(N3CCOCC3)cc2)c1 | 4.3%[10 µM] | · | -11.0%
c1coc(CN(Cc2cccs2)Cc2nnnn2C2CCCCC2)c1 | 20.8%[10 µM] | -100.0* | -2.2%
CCCC1C(C#N)=C(N)Oc2n[nH]c(C(C)(C)C)c21 (configuration not stated) | -1.0%[1.9 µM] | -113.6* | -8.0%
CC(C)n1nnnc1SCC(=O)NCc1ccc2c(c1)OCO2 | 14.4% | 60.8 | 6.2%
Cc1cc(C)n(C(CC(=O)N2CCc3ccccc3C2)C(=O)O)n1 (configuration not stated) | -1.4% | -126.5* | -5.7%
COc1cc(/C=C(\C#N)C(N)=O)cc(CSc2nc3ccccc3s2)c1O | -37.4% | · | ·
CCc1ccc(CNC(=O)c2cc3c(C)nc4ccccc4c3o2)cc1 | 25.6%[10 µM] | ? | 10µM*
